Bioassay records (PubChem BioAssay)
Shown is part of a subset that was picked to be rich in hits.
Shiga toxin inh – A qHTS for Small Molecule Inhibitors of Shiga Toxin. AID 2315, 2010. actives 9.2% (n = 290,000). Vero cells, Shiga toxin protein synthesis inhibition reporter. inhibition, % at 38.7 µM; in the data active = inhibition mostly above about 28%, no sharp cut-off; inactive = mostly below about 43%; also: 0% is about no effect
RE007 growth inh – qHTS Assay for Inhibitors of the HIV-1 protein Vpr; S. pombe RE007 Vpr strain, BacTiter-Glo ATP luminescence, 24 h; Potency, µM (doses to about 92.2 µM), for inactives: at the top dose activity change, negative = less growth, actives largely listed as inhibitors; actives 0.21% (n = 360,000); AID 651644, 2012; active = well fitted falling curve with a large enough effect; inconclusive = small, poorly fitted or top-dose-only effect; inactive = no such curve, though single readings can be large or run the other way; also: potency is read from the fitted curve at half-maximal effect; % is scaled to controls: 0 for no effect and ±100 for the full control effect; nearly all actives have a fitted effect of over 50% in size
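Fission yeast strain RE007, carrying one chromosomally integrated HIV-1 vpr copy, was seeded at OD 0.01 in PMG+AL medium with 23 nL pinned compound. After 24 h at 30 °C and 99% humidity, viability was read by BacTiter-Glo luminescence.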
LmPK inhibitor – qHTS Assay for Inhibitors of Leishmania Mexicana Pyruvate Kinase (LmPK); Potency, µM (highest dose often 57.5 µM), inactives show at the highest dose activity change, negative = inhibition, most hits filed as inhibitors; purified LmPK, Kinase-Glo ATP luminescence, 1 h; actives 0.37% (n = 290,000); Q27686; also: potency is read from the fitted curve at half-maximal effect; % is scaled to controls: 0 for no effect and ±100 for the full control effect
Target sequence (Q27686 whole entry, looked up): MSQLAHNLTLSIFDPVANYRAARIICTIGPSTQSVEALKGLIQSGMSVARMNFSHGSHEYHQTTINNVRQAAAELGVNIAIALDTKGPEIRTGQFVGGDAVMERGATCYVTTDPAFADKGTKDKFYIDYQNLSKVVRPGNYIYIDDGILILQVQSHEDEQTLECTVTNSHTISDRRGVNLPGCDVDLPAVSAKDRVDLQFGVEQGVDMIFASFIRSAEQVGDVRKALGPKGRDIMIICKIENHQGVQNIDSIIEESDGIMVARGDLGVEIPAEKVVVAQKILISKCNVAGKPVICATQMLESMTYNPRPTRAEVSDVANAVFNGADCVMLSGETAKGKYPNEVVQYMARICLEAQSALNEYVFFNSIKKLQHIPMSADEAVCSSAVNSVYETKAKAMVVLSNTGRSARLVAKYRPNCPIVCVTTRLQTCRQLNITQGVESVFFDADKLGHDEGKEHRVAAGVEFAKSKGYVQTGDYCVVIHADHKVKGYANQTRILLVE
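0.1 nM LmPK, 0.5 mM PEP, 0.1 mM ADP; 50 mM imidazole pH 7.2, 7 mM MgCl2, 50 mM KCl; 1 h RT. Kinase-Glo luminescence readout, normalized to no-enzyme (full inhibition) and uninhibited wells.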
TbPYK inhibitor – qHTS of Trypanosoma Brucei Inhibitors. pyruvate kinase (Trypanosoma brucei), Q57TT1. TbPYK enzyme, Kinase-Glo Plus ATP luminescence, 45 min. Potency, µM (doses to about 76.8 µM), for inactives: at the top dose activity, negative = inhibition, actives largely listed as inhibitors. actives 0.12% (n = 410,000). AID 624173, 2012; also: potency is read from the fitted curve at half-maximal effect; % is scaled to controls: 0 for no effect and ±100 for the full control effect; nearly all actives have a fitted effect of over 50% in size
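Readout: single end-point luminescence (Kinase-Glo Plus, 10 min). Reaction conditions were TbPYK/substrate plus 130 uM ADP, 45 min at RT, pH 7.2 TEA buffer. No-enzyme wells served as controls, and data were normalized before concentration-response fitting.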
Cycloheximide cs – Cycloheximide Counterscreen for Small Molecule Inhibitors of Shiga Toxin. actives 12% (n = 300,000). cell reporter, cycloheximide protein synthesis inhibition counterscreen. AID 2314, 2010. max response, %; in the data active = max response mostly above about 13%, no sharp cut-off; inactive = mostly below about 14%; also: read at 38.3 µM for the half of the compounds with a filed dose; 0% is about no effect
FBPA Giardia inh – qHTS Assay for Inhibitors of Fructose-1,6-bisphosphate Aldolase from Giardia Lamblia; A8B2U2; purified Giardia FBPA; Potency, µM (titrated, usually from 59.6 µM), without a hit: at the top dose activity, negative = inhibition, actives largely listed as inhibitors; actives 0.71% (n = 290,000); AID 2451, 2010; also: potency is read from the fitted curve at half-maximal effect; % is scaled to controls: 0 for no effect and ±100 for the full control effect; nearly all actives have a fitted effect of over 55% in size
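40 nM FBPA preincubated 10 min at RT with compound (up to 57.5 uM final), then substrate plus GAPDH/TPI/NAD/arsenate coupling and diaphorase/resazurin added. Fluorescence read after 20 min at RT, 525/598 nm.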
* hit, by the source's call; u = inconclusive; x = no result given; + = active, no number; [ ] = remark or other dose. Unless noted, calls follow the shape of the dose curve; as a rule, active = well fitted curve in the direction sought with a large enough effect; inconclusive = small, poorly fitted or top-dose-only effect, or another doubt; inactive = no such curve, though single readings can be large; an effect the other way counts as inactive or inconclusive.

SMILES	Shiga toxin inh	RE007 growth inh	LmPK inhibitor	TbPYK inhibitor	Cycloheximide cs	FBPA Giardia inh
COc1ccc(NC(=O)c2ccco2)cc1N	66*	-3%	-12%	-14%	65*	40µM*
Cc1ccc(CNC(=O)/C=C/c2cccs2)cc1	78*	u	-3%	7%	27*	0%
CCCOc1ccc(CNC(=O)Cn2ncc3ccccc32)cc1	59*	3%	4%	-2%	34*	4%
CN1CCc2c(sc3c2C(=O)NC(c2ccco2)N3)C1 (configuration not stated)	-1	-11%	2%	-8%	4	u
CN(C(=O)COC(=O)c1cccnc1Cl)C1CCCCC1	x	1%	x	7%	x	x
Cc1ccc(-c2nn(-c3cccc(F)c3)cc2CNCc2cccnc2)o1	27	-17%	1%	1%	10*	1%
Cc1ccc(CNS(=O)(=O)c2cc3[nH]c(=O)c(=O)[nH]c3cc2C)cc1	x	x	x	-3%	x	x
CC(=O)n1nc(-c2ccccc2)nc1NCc1ccc(N(C)C)cc1	68*	-8%	0%	-3%	45*	2%
O=C(NCCCc1nc2ccccc2n1Cc1ccccc1Cl)c1ccco1	x	x	x	-3%	x	x
Cc1ccc(NC(=O)/C(CN(C)C)=N\O)cc1	62*	-10%	5%	-3%	27*	8%
COc1ccccc1-c1coc2cc(O)cc(O)c2c1=O	61*	-29%	1%	7%	30*	-7%
Cc1c(C)c2ccc(OCC(=O)Nc3ccc(S(N)(=O)=O)cc3)c(C)c2oc1=O	-4	-10%	7%	-3%	12	-8%
O=C(NC(=S)Nc1ccc2[nH]c(=O)[nH]c2c1)c1ccccc1[N+](=O)[O-]	48*	1%	-10%	4%	46*	x
COc1ccc2oc3c(ccc[n+]3C)c(=O)c2c1	x	-1%	x	u	x	x
CCOC(=O)c1c(C)[nH]c(N=Nc2ccccc2C)c1C	81*	-23%	7%	4%	38*	-6%
CC(C)(C)c1ccc(NC(=O)Nc2ccc(OCC(=O)N3CCOCC3)cc2)cc1	93*	73%	5%	-3%	35*	-8%
O=C(O)c1ccc(-c2cccc(Cl)c2)o1	x	10%	x	-7%	x	x
O=S1(=O)N=C(N/N=C/c2ccco2)c2ccccc21	27	9%	10%[11.5 µM]	1%	6	u
Cc1cc(C)nc(NC(=O)Nc2ccc3c(c2)OCO3)c1	65*	-13%	-5%	-9%	47*	20%
CC(C)(CO)CNC(=O)CCc1nnc(-c2ccc(-c3ccccc3)cc2)o1	60*	5%	-5%	-2%	25*	4%
O=[N+]([O-])c1ccc(/C=C/C2=NN(c3ccccc3)C(c3ccco3)C2)cc1 (configuration not stated)	41	-17%	-18%	-11%	15*	-10%
CCC1CCCCN1CCCNC(=O)Cn1ncn2nc(-c3ccc(OC)cc3)cc2c1=O (configuration not stated)	55*	-1%	0%	-6%	29*	x
COc1ccc(/C=N/n2nnnc2N)c(OC)c1	28*	3%	-2%	-2%	23*	6%
O=C(Cn1c(=O)oc2ccccc21)NCC1COc2ccccc2O1 (configuration not stated)	-5	-22%	-4%	2%	-4	-6%
CC1CCCN(C(=O)CCc2ccccc2)C1 (configuration not stated)	+	-3%	-4%	0%	9.3*	6%
SMILES	Shiga toxin inh	RE007 growth inh	LmPK inhibitor	TbPYK inhibitor	Cycloheximide cs	FBPA Giardia inh
O=C(Nc1ccccc1Cl)c1cc[n+]([O-])cc1	-8	1%	-6%	-2%	-5	-7%
COc1cccc(CNC(=O)CN2C(=O)N(c3c(C)cccc3C)S(=O)(=O)c3ccccc32)c1OC	x	x	x	-10%	x	x
COc1ccc(C2/C(=C(/O)c3ccc(Br)cc3)C(=O)C(=O)N2C)cc1 (configuration not stated)	6	6%	2%	3%	-2	0%
COc1cc(C(=O)O)cc(OC)c1OC	x	4%	x	4%	x	x
COC(=O)Cn1nnc2c(cnn2-c2ccccc2)c1=O	53	41%	-5%	10%	25*	7%
O=C(N/N=C/c1cn[nH]c1-c1ccc(Cl)cc1)c1ccc([N+](=O)[O-])cc1	-17	-1%	1%	-1%	2	-26%
CCOC(=O)Cn1nc(-c2ccc(Cl)cc2)cc1N	92*	1%	4%	1%	38*	-11%
CCOc1ccc(OCc2cccc(C(=O)Nc3ccc(CN4CCCCC4)cc3)c2)cc1	87*	14%	-5%	-13%	122*	4%
COc1ccc(CC(=O)NNC(=O)c2ccccn2)cc1	64	14%	-3%	3%	12*	18%
CCCCCCSc1nsc(NC(=O)CC(C)C)n1	37*	8%	-1%	-1%	27*	-13%
CSc1ccc(CCNC(=O)Cn2nc(C)n3c(cc4sccc43)c2=O)cc1	x	x	x	-1%	x	x
CSCC[C@H](NC(=O)[C@@H]1CCCN1C(=O)[C@H](CCCN=C(N)N)NC(=O)[C@H](CC(C)C)NC(=O)[C@@H]1CCCN1C(=O)[C@@H](NC(=O)[C@@H](N)CCC(N)=O)C(C)C)C(=O)N[C@H](C(=O)N[C@@H](Cc1ccc(O)cc1)C(=O)N[C@@H](CCCCN)C(=O)O)[C@@H](C)O	-6	x	x	x	-5	-6%
COC(=O)CCCC1=CC2=CC(=O)C(C)(OC(=O)c3cccs3)C(=O)C2=CN1CCc1c[nH]c2ccccc12 (configuration not stated)	1	-4%	-6%[11.5 µM]	2%	-2	0.45µM*
COc1ccc(NC(=O)N2CCN(S(=O)(=O)c3ccc4c(ccn4C)c3)CC2)cc1OC	x	x	x	-7%	x	x
O=C(NNC(=O)c1ccc(O)cc1O)c1ccc(Cl)cc1	43	20%	4%	-12%	7	u
Cc1ccc(CCNC(=O)c2cnc3c(C)cccn3c2=O)cc1	x	x	x	-2%	x	x
Cc1ccc(N2C(=O)NC(=O)/C(=C\C=C\c3ccco3)C2=O)cc1C	12	53%	4%	-22%	18*	-8%
COC(=O)/C(=C\C(=O)c1ccccc1)Nc1ccc(OC)cc1	58*	u	1%	-3%	50*	-23%
O=C(Cn1c2c(c(-c3ccccc3Cl)cc1=O)CCC2)NCCCN1CCOCC1	-9	-17%	5%	1%	-2	-7%
Cc1ccccc1OCC(=O)Nc1ccccc1CO	78*	-16%	-3%	-7%	14	10%
CSc1ccc(CNC(=O)Cc2csc3ccccc23)cc1	x	x	x	-3%	x	x
Fc1ccc(/C=N/Nc2ncnc3nc[nH]c23)cc1F	99*	1%	-27%	2%	73*	0%
